From the supplement of paper PMC6555819

Experiments:
Experiment in all cases: PBM binding z-score (relative to random genomic background probes); higher = stronger binding; sequences stand for … in GC…GCGATTGACAGCGTAGAATGAAGG
[1] = test system: FXR:RXRa (NR concentration 270 nM, RXRa partner concentration 90 nM)
Procedure, shortened: (§1)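 Custom Agilent 4×180K protein-binding microarrays carried double-stranded probes, each with a 34-nt variable region. These regions held direct-repeat seeds, single-nucleotide variants, half-site ablations and random human genomic background sequences. Ligand-free nuclear receptor dimers were incubated on the arrays for 1 h, antibodies against each partner (one per run) detected binding, and scanned fluorescence was regression-normalized. Binding z-scores take the random background probes as reference.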

[2] = test system: LXRa:RXRa (NR concentration 270 nM, RXRa partner concentration 90 nM)
Procedure, shortened: as §1

[3] = test system: LXRa homodimer (NR concentration 270 nM)
Procedure, shortened: as §1

[4] = test system: LXRb:RXRa (NR concentration 270 nM, RXRa partner concentration 90 nM)
Procedure, shortened: as §1

[5] = test system: LXRb homodimer (NR concentration 270 nM)
Procedure, shortened: as §1

[6] = test system: PPARa:RXRa (NR concentration 270 nM, RXRa partner concentration 90 nM)
Procedure, shortened: as §1

[7] = test system: PPARg:RXRa (NR concentration 180 nM, RXRa partner concentration 90 nM)
Procedure, shortened: as §1

[8] = test system: PPARg:RXRa 270nM:90nM, anti-RXR (NR concentration 270 nM, RXRa partner concentration 90 nM)
Procedure, shortened: as §1

[9] = test system: PPARg:RXRa 30nM:10nM, anti-RXR (NR concentration 30 nM, RXRa partner concentration 10 nM)
Procedure, shortened: as §1

[10] = test system: PPARg:RXRa 90nM:30nM, anti-RXR (NR concentration 90 nM, RXRa partner concentration 30 nM)
Procedure, shortened: as §1

Sequence | PBM binding z-score [1] | PBM binding z-score [2] | PBM binding z-score [3] | PBM binding z-score [4] | PBM binding z-score [5] | PBM binding z-score [6] | PBM binding z-score [7] | PBM binding z-score [8] | PBM binding z-score [9] | PBM binding z-score [10]
ACAGACAGGGGATGAAGGTAACTCAGGCTATCAT | 0.0429 | -0.217 | -0.0262 | 0.454 | 0.563 | 0.414 | 0.8 | -0.0093 | -0.0639 | -0.0825
CGACCTAGGTCAAGGACAGTGAATCTCCGCACGC | 4.5 | 2.95 | -0.0211 | 2.07 | -0.684 | 3.94 | 3.55 | 3.19 | 0.64 | 1.86
CAAACTAGGTAACCGGAAGGTCAAAGTCCGCATG | 4.07 | 3.94 | 3.88 | 3.43 | 0.672 | 4.48 | 4.83 | 4.98 | 2.22 | 4.2
ACTAGCAGGCCAAGTTTGGGTGACTCAAACAAAG | -0.397 | -0.73 | -0.818 | -0.554 | -0.715 | -0.036 | -0.341 | -0.319 | -0.347 | -0.213
TAGCCTAGGTCGGATCGGGCCAGTATACGCTATA | -0.358 | -0.506 | -0.432 | -0.741 | -0.754 | -0.324 | 0.0462 | -0.371 | -0.755 | -0.538
TCTTGTAGTTCAGCAGGTTAAGAAAGCTGGCCAA | 0.786 | 1.15 | 0.28 | 0.805 | 0.146 | 1.5 | -0.802 | 1.61 | 2.42 | 1.86
TCATATAGTTAAAGGTGAAAGTCGAACGATATGA | 0.692 | 1.27 | -0.183 | 1.25 | 0.00404 | 2.69 | 2.49 | 3.41 | 3.96 | 3.79
CCTACTGGACCAAAGGTCATTGATTCCAATGCTC | 4.9 | 5.68 | 5.86 | 5.23 | 2.31 | 6.24 | 10.5 | 9.96 | 10.5 | 10.8
TCTCGGACGACACGAAGGTCAGAGCTTTCCAGAG | 1.58 | 0.965 | -0.0974 | 1.17 | -0.374 | 1.96 | 0.474 | 1.77 | 2.37 | 2.15
TCTAGCACGCCAGAGGGTCACTCAAGAGGTACGG | 1.04 | 1.11 | -0.323 | 0.821 | -0.814 | 2.01 | 0.836 | 1.13 | 1.71 | 1.2
ATACTAAGGTGATCGTGAGGTCGTTGATACTAAC | 2.4 | 2 | 0.85 | 1.55 | 0.314 | 2.07 | 0.615 | 0.774 | 0.762 | 0.566
CATACATGGTCAGCTAGGCCAGAGTAGGGACGGC | -0.504 | -0.26 | -0.736 | -0.962 | -0.25 | -1.12 | 0.342 | -0.789 | -0.741 | -0.753
GCTGCTAGGTGAACTGATGGTCAGCTAAAGCTCG | -0.0942 | -0.291 | -0.843 | -0.328 | -1.56 | 1.27 | 0.329 | 0.967 | -0.226 | 0.635
TAGAGTAGGTTAGTCGGGGCATTCAGCCAACATA | 0.871 | 0.485 | 0.155 | 0.87 | 1.54 | 1.16 | 0.583 | 1.65 | 0.884 | 1.33
TCTCGGAGGACACGAAAGATCAGAGCTCGACATC | -0.277 | 0.0528 | -0.431 | -0.144 | -0.969 | 0.328 | 0.493 | 0.915 | 2.54 | 1.17
CGAACTAGGTCATAACAGGACAGTGAAGGATGAT | 3.19 | 4.15 | 0.43 | 1.95 | 0.0725 | 4.26 | 6.94 | 6.14 | 3.52 | 5.3
TAGGCTAGGTCATTGGGCCAGTATAGTACGCATC | 4 | 2.77 | 0.321 | 1.87 | 0.37 | 3.73 | 3.73 | 3.76 | 0.966 | 2.24
AGAATGAGGTTATTAGGATCAGGGAATTGCGGTC | 2.04 | 1.69 | 0.286 | 1.38 | 0.314 | 2.79 | 2.39 | 2.69 | 0.762 | 1.59
CAAACTAAGTCAAAGGTCAAAGTCGAGCCAACCA | 6.46 | 6.42 | 5.19 | 6.08 | 2.84 | 6.84 | 11.4 | 10.3 | 11.8 | 12.2
ACTAGCAAGCCAAGTTTGGGTCACTCAAACAAAG | -0.12 | -0.258 | -0.55 | 0.443 | -0.728 | 0.909 | -0.253 | 0.132 | -0.505 | -0.56
CCTCCTGGGCCAAAGGTCATTGATTCCAATGCTC | 4.65 | 5.11 | 3.68 | 4.79 | 0.666 | 5.6 | 9.24 | 8.76 | 10.1 | 10.1
GCTAATTGGTCAGTAAAAGGTCACACACCGGTCG | 3.55 | 4.31 | 5.15 | 4.41 | 1.19 | 4.8 | 3.38 | 4.52 | 2.45 | 3.96
ACTAGCAGGCCAAGGTTGGGTCACTCAAACAAAG | -0.0834 | -0.151 | -0.416 | 0.203 | -1.03 | 1.39 | 0.643 | 1.19 | -0.515 | 0.491
CAAACTAGGTCAAGAGGTCTAAGTCCGCTTCCCG | 3.48 | 2.8 | 0.46 | 1.7 | -0.0852 | 4.97 | 7.75 | 6.93 | 4.73 | 6.71
